The campaign covered roughly 360,000 compounds. About 10,000 (2.8%) were called active. Another 4% or so got no clear call; they are omitted. Calls come from the whole dose curve; as a rule, active = well fitted inhibition curve with a large enough effect; inconclusive = small, poorly fitted or top-dose-only effect; inactive = flat fitted curve, though single readings scatter. Only a selection was taken, and actives are over-represented in it overall.
What follows are compounds tested against Serine/threonine-protein kinase PLK1 (Homo sapiens) (UniProt P53350) (assay: qHTS for Inhibitors of PLK1-PDB (polo-like kinase 1 - polo-box domain): Primary Screen). Conditions: Plk1 PBD binding of FITC phosphopeptide, fluorescence polarization.
% is set by controls: 0 for no effect and ±100 for the full control effect; potency is the fitted concentration of half-maximal effect.
Note: nearly all actives have a fitted effect of over 65% in size.
Throughout, for max response, negative = inhibition: series mostly up to about 57 µM.

Serine/threonine-protein kinase PLK1 (Homo sapiens), sequence (P53350 whole entry, looked up, the tested form may be a part): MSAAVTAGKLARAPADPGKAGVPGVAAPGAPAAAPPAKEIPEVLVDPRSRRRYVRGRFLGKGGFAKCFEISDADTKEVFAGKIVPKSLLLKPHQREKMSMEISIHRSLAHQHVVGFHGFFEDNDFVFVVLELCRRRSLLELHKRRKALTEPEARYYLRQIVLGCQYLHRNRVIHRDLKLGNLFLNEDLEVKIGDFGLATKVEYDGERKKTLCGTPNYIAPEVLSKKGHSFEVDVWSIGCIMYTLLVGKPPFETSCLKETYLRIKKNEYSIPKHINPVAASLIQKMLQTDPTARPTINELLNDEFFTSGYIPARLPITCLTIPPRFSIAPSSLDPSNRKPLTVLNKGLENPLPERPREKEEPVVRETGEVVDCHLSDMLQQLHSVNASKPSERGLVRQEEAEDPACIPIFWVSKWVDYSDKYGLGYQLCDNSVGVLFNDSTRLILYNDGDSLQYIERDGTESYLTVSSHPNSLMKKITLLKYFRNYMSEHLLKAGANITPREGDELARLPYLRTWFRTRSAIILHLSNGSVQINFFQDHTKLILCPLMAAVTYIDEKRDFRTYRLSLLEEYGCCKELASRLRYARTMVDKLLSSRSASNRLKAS

SMILES | max response, negative = inhibition | Potency
CN(C)C(=O)N=NC(=O)N(C)C |  | 1.89 µM (active)
COc1ccc(-n2ncc3c(SCC(=O)NNC(C)=O)ncnc32)cc1 | 4.95% (inactive) | 
CCOC(=O)[C@]12CCCC=C1N(CCC1=CCCCC1)C(=O)[C@H](CC(=O)N1CCN(C(=O)c3ccco3)CC1)C2 | -19.8% (inactive) | 
Cc1nn(C)c(C)c1C(C)NC(=O)c1ccc(OC2CCN(Cc3ccccn3)CC2)cc1 (centres undefined) |  | 2.12 µM (active)
CC(C)NC(=O)Nc1ccc2c(c1)C(=O)N([C@H](C)CO)C[C@H](C)[C@@H](CN(C)Cc1ccc(C(F)(F)F)cc1)OCCCC[C@@H](C)O2 | -16.7% (inactive) | 
CC1Cc2ccccc2N1C(=O)CSc1nnc(C2CC2)n1C (centres undefined) |  | 21.2 µM (active)
C[C@H]1Cn2cnc(C(=O)N[C@@H](Cc3c[nH]c4ccccc34)C(=O)OC(C)(C)C)c2C(=O)N1 | -0.575% (inactive) | 
CCOC(=O)C1CCCN(C(=O)c2cccc3ccccc23)CC1 (centres undefined) | -9.5% (inactive) | 
O=C(Nc1ccc2c(c1)[C@@H]1C[C@@H](CC(=O)N3CCCCC3)O[C@@H](CO)[C@@H]1O2)NC1CCCCC1 | 2.32% (inactive) | 
COc1cc(NC(=O)C2=C(C)OCCS2)c(Cl)cc1C(=O)NCCCN1CCCC(C)C1 (centres undefined) | -4.33% (inactive) | 
CCOc1ccc(CCN2C(=S)N([C@@H](CC(C)C)CN3CCC[C@@H]3CN3C(=S)NC[C@@H]3Cc3ccc(O)cc3)C[C@@H]2CC(C)C)cc1 | 5.19% (inactive) | 
CC(=O)Nc1cccc(-c2cc3nc(NCc4cccnc4)n(C)c(=O)c3s2)c1 | -0.405% (inactive) | 
N#CC1=C(N)N(c2ccccc2)C2=C(C(=O)CCC2)C1c1ccccc1 (centres undefined) | -0.426% (inactive) | 
CCN(C(=O)COC(=O)Cc1c(F)cccc1Cl)c1c(N)n(Cc2ccccc2)c(=O)[nH]c1=O | 4.8% (inactive) | 
Cc1cc(C(=O)N2CCCC2(C)C(=O)O)c(C)o1 (centres undefined) | -5.24% (inactive) | 
COc1ccc(CCCNC(=O)C2Cc3c(-c4cccc(C(N)=O)c4)ccnc3O2)cc1 (centres undefined) | -3.93% (inactive) | 
COc1cncc(-c2cnc3sc(NCCc4ccccn4)nn23)c1 | -12.3% (inactive) | 
COc1ccc2[nH]cc(CCN3C(=O)c4ccc(C(=O)O)cc4C3=O)c2c1 | -13.3% (inactive) | 
COc1ccc(C(NC(=O)C2CCN(CCCc3ccccc3)CC2)c2cccs2)cc1 (centres undefined) | -15.3% (inactive) | 
Oc1ccc2ccc3cccc[n+]3c2c1 |  | 4.74 µM (active)

SMILES | max response, negative = inhibition | Potency
O=c1ccc2c(-c3ccccc3S(=O)(=O)O)c3ccc(O)c(O)c3oc-2c1O |  | 7.52 µM (active)
O=C1[C@H]2[C@@H](c3ccc(C(F)(F)F)cc3)N[C@]3(CCCN(Cc4ccc(Br)cc4)C3=O)[C@H]2C(=O)N1Cc1ccccc1 | 8.62% (inactive) | 
O=C(NCc1ccccc1)C(c1ccc(F)cc1)N1CCN(C(=O)C2CCCO2)CC1 (centres undefined) | 1.19% (inactive) | 
Cn1cc(C2OC(=O)c3ccccc32)c2ccccc21 (centres undefined) | -13.8% (inactive) | 
CC(C)c1cccc(C(C)C)c1Nc1cn[nH]c1 | 3.35% (inactive) | 
CC(C)(C)NC(=O)NC(=O)COC(=O)Cn1c(C(F)(F)F)nc2ccccc21 | -11.6% (inactive) | 
OC[C@@H]1CN(Cc2ccc3c(c2)OCO3)C[C@H](n2cnc3c(NCc4ccco4)ncnc32)O1 | -2.35% (inactive) | 
O=C(C[C@H]1C[C@H]2c3cc(NS(=O)(=O)c4ccc(F)cc4)ccc3O[C@H]2[C@H](CO)O1)NCc1cc(F)ccc1F | -5.98% (inactive) | 
COc1ccc(NC(=O)C2(C)Cc3c(-c4cccc(NC(C)=O)c4)ccnc3O2)cc1OC (centres undefined) | -12.3% (inactive) | 
COc1ccc(C(=O)N2CCC(C(=O)Nc3ccc(C)cc3)CC2)cc1 |  | 3.36 µM (active)
COc1ccc(-c2nn(-c3ccccc3)cc2/C=C2/SC(=S)N(CCCC(=O)O)C2=O)c(C)c1 |  | 29.9 µM (active)
Cc1ccc(C)c(S(=O)(=O)N2CCN(C(=O)Nc3ccccc3)CC2)c1 | -2.91% (inactive) | 
O=C(Nn1cnnc1)c1ccc([N+](=O)[O-])cc1 | -3.8% (inactive) | 
Cc1ccc(OC(=O)CCC(=O)Nc2ccc(Br)cc2)cc1 | -3.3% (inactive) | 
COc1ccc(CNC(=O)C(C)NCc2ccccc2Cl)cc1 (centres undefined) | 5.25% (inactive) | 
O=C(COc1ccc(S(=O)(=O)N2CCCC2)cc1[N+](=O)[O-])N1CCCCC1 | 0.94% (inactive) | 
Cc1cc(C(=O)N/N=C/c2ccc(O)c([N+](=O)[O-])c2)c(C)n1-c1ccc(F)cc1 | -24.1% (inactive) | 
O=C(COC(=O)/C=C/c1cn(-c2ccccc2)nc1-c1cccnc1)Nc1ccc(Cl)cc1Cl | 13.1% (inactive) | 
O=C(Nc1ccccc1)C1CCN(C(=O)c2ccc(Br)cc2)CC1 | 1.93% (inactive) | 
C#CCOc1ccccc1/C=C1/C(=O)ON=C1C |  | 2.38 µM (active)

SMILES | max response, negative = inhibition | Potency
COC(=O)c1ccc2nc(-c3ccc(C)cc3)c(Cc3ccc(OC)cc3C)n2c1 | -3.95% (inactive) | 
CC(C)(C)CC(=O)Nc1nc(C(N)Cc2ccc(C(F)(F)F)cc2)cs1 (centres undefined) | -8.43% (inactive) | 
Cc1cc(C)c(NC(=S)N2CCCC2C(=O)O)c(C)c1 (centres undefined) |  | 6.7 µM (active)
CC(C)C1CC2=C(C(=O)OC(C)(C)O2)C(c2ccc(F)cc2)O1 (centres undefined) | 2.13% (inactive) | 
Nc1c(C(=O)O)cnn1-c1ccccc1 |  | 23.8 µM (active)
COc1ccccc1N1CC(C(=O)Nc2nnc(SCC(=O)NCC3CCCO3)s2)CC1=O (centres undefined) | -29% (inactive) | 
COc1cc(/C=N/Nc2ccc(C)cc2)cc(Br)c1O |  | 29.9 µM (active)
CCNC(=O)C1CCCN(C(=O)c2cc(F)ccc2C)CC1 (centres undefined) | -1.52% (inactive) | 
Cc1oc2c(F)c(F)c(F)c(F)c2c1S(=O)(=O)Nc1cccc(C(F)(F)F)c1 |  | 37.7 µM (active)
COc1ccc(C2C(C#N)=C(/N=C/N3CCOCC3)OC3=C2C(=O)CC(C)(C)C3)cc1OC (centres undefined) | -6.22% (inactive) | 
O=C(O)c1ccccc1-c1ccccc1C(=O)NCc1cccnc1 | -5.72% (inactive) | 
O=C(NCc1cccnc1)Nc1ccccc1F | -0.233% (inactive) | 
COc1ccc2nc(N3C(=O)C(O)=C(C(=O)c4ccco4)C3c3ccco3)sc2c1 (centres undefined) | -16.7% (inactive) | 
CN1OC[C@@H]2CN[C@H](c3ccc(-c4ccccc4)cc3)C[C@@H]21 | 5.71% (inactive) | 
COc1ccc2[nH]c3c(C)c4cc[n+](C)cc4c(C)c3c2c1 | -4.23% (inactive) | 
CS(=O)(=O)c1cccc(-c2ccc3nncn3c2)c1 | -8.79% (inactive) | 
C/C(Cn1nnc2ccccc21)=N\OC(=O)c1cc(F)c(F)cc1Cl | -15% (inactive) | 
c1ccc(Cc2ccc(OCCn3ccnc3)cc2)cc1 | 4.09% (inactive) | 
CN1CCN(c2nc3c(c(=O)[nH]c(=O)n3C)n2Cc2cccc3ccccc23)CC1 | -17.6% (inactive) | 
